Assay results: PubChem BioAssay
For part of these data: Results with a measured potency or affinity are listed apart. The source made the active and inactive calls.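 The calls were made as follows, unless noted: active = fluorescence ratio normalized to control raised more than 50% in primary screen plus both repeat runs; inactive = the rest.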

Legend:
[1] = system: TRPC4 beta (transient receptor potential cation channel C4), mouse; assay: activators of mouse TRPC4 channel, confirmation, cell-based, Fluo4 calcium, HEK293 TRPC4beta/mu-opioid, duplicates, 10 µM (AID 2426); settings: Fluo4 calcium fluorescence, at 10 µM; active compounds read high;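 as to activation: percent rise of integrated ratio over buffer wells lacking compound which define 0%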
[2] = system: transient receptor potential cation channel C4 beta (TRPC4), mouse; assay: activators of mouse TRPC4 channel, confirmation, cell-based, second round, Fluo4, HEK293 TRPC4beta/mu-opioid, 1 µM (AID 2461;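 active = primary screen active and over 50% activation in each of two duplicate runs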;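 as to activation: 0% = wells without test compound as baseline of integrated fluorescence ratio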); settings: Fluo4 calcium fluorescence, at 1 µM; active compounds read high
[3] = system: TRPC4 (transient receptor potential cation channel C4 beta), mouse; assay: positive allosteric modulators of mouse TRPC4, confirmation, cell-based, second round, Fluo-4, HEK293 TRPC4beta/mu-opioid, 1 µM (AID 2554;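 active = primary screen hit whose fluorescence ratio, in both repeats, exceeds the weak agonist control mean by 3 SD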); settings: DAMGO EC20, Fluo-4 calcium flux, at 1 µM; active compounds read high
[4] = system: TRPC4 beta (transient receptor potential cation channel C4), mouse; assay: positive allosteric modulators of mouse TRPC4, confirmation, cell-based, Fluo-4, HEK293 TRPC4beta/mu-opioid (AID 2555;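 active = primary screen hit whose calcium fluorescence ratio, in both repeats, exceeds the weak agonist control mean by 3 SD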); settings: DAMGO EC20, Fluo-4 calcium flux, at 10 µM; active compounds read high
[5] = molecular target: Short transient receptor potential channel 4 (Mus musculus) (UniProt Q9QUQ5); assay: inhibitors of mouse TRPC4 channel, confirmation, cell-based, Fluo4, HEK293 TRPC4beta/mu-opioid (AID 2636;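 active = calcium signal cut by more than 3 SD below the full-agonist control yet still positive, in both repeats and the earlier primary screen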); settings: DAMGO, Fluo4 calcium flux, at 10 µM; active compounds read high
[6] = molecular target: Short transient receptor potential channel 4 (Mus musculus) (UniProt Q9QUQ5); assay: inhibitors of mouse TRPC4 channel, confirmation, cell-based, second round, Fluo4, HEK293 TRPC4beta/mu-opioid, 1 µM (AID 2637;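 active = calcium signal ratio cut to more than 3 SD under the fully stimulated control mean yet still positive, in both repeats and the primary screen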;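 as to inhibition: percent of integrated ratio relative to wells lacking test compound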); settings: Fluo4 calcium flux, DAMGO, at 1 µM; active compounds read high
[7] = molecular target: Short transient receptor potential channel 4 (Mus musculus) (UniProt Q9QUQ5); assay: mouse TRPC4 channel activators, dose response, cell-based, HEK293 TRPC4/mu-opioid, Fluo-4 calcium (AID 434937;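 active = primary screen activator hit with a dose response curve and TRPC4 channel activation at any tested dose; inactive = no activation, no dose response, or not a primary hit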)
[8] = molecular target: Short transient receptor potential channel 4 (Mus musculus) (UniProt Q9QUQ5); assay: TRPC4 positive allosteric modulators, dose response, cell-based, HEK293 TRPC4/mu-opioid, Fluo-4 calcium, EC20 DAMGO (AID 434941;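 active = earlier screen potentiator hit that boosts the TRPC4 ion channel at some dose, with a dose response; inactive = no potentiation, no dose response, or not a prior hit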;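 also: calcium entry triggered by an EC20 dose of DAMGO at the co-expressed mu-opioid receptor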)
[9] = molecular target: Short transient receptor potential channel 6 (Mus musculus) (UniProt Q61143); assay: inhibition of mouse TRPC6 channel, confirmation, selectivity assay for TRPC4 inhibitor project, cell-based, HEK293, membrane potential dye, duplicate (AID 434948;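 active = active in primary screen and both duplicates, each dropping signal beyond three positive-control SD with fluorescence still positive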); settings: HEK293 TRPC6, membrane potential dye fluorescence, at 10 µM; inhibition: active compounds read high, stimulated with maximal-effect acetylcholine unless noted; outcome: stimulated with maximal-effect acetylcholine unless noted
[10] = molecular target: Short transient receptor potential channel 6 (Mus musculus) (UniProt Q61143); assay: activation of mouse TRPC6 channel, confirmation, selectivity assay for TRPC4 activator project, cell-based, HEK293, membrane potential dye, duplicate (AID 434950;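 active = membrane potential signal rise above negative control mean plus 3 SD in both duplicates, also active in the earlier TRPC4 screen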;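 as to activation: 0% = buffer only wells and 100% = acetylcholine maximal-effect wells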); settings: HEK293 TRPC6, membrane potential fluorescence, at 10 µM; active compounds read high
[11] = molecular target: Short transient receptor potential channel 6 (Mus musculus) (UniProt Q61143); assay: TRPC6 potentiation by TRPC4 potentiator hits, confirmation, selectivity assay for TRPC4 potentiator project, HEK293 cells, membrane potential dye, duplicate (AID 434952;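 active = compound raising the membrane signal above positive-control mean plus 3 SD in both repeats, and a primary screen hit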); settings: HEK293 TRPC6, membrane potential dye fluorescence, at 10 µM; maximal acetylcholine added after compound unless noted
[12] = molecular target: Short transient receptor potential channel 4 (Mus musculus) (UniProt Q9QUQ5); assay: calcium flux activators in TRPC4/5HT1a cells, counter-screen for TRPC4 activator project, cell-based, second counter screen, HEK293 TRPC4/5HT1a, Fluo-4 (AID 434977;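 active = calcium signal rise above buffer-control mean plus 5 SD in both duplicates, and also a hit in the primary screen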;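 as to activation: plate controls were assay buffer for no effect and maximal serotonin response for full effect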); settings: Fluo-4 calcium flux, at 10 µM; active compounds read high
[13] = calcium flux inhibitors in TRPC4/5HT1a cells, confirmation, counter-screen for TRPC4 inhibitor project, cell-based, second counter screen, HEK293 TRPC4/5HT1a, Fluo-4 (AID 434978;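 active = primary screen active whose calcium signal fell more than 3 SD beyond the full-serotonin control mean in both duplicate plates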;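 as to outcome: serotonin given first at submaximal then at maximal dose after compound preincubation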); settings: Fluo-4 calcium flux, at 10 µM; inhibition: active compounds read high, serotonin added to trigger calcium flux unless noted; outcome: serotonin added to trigger calcium flux unless noted
[14] = system: TRPC4 (mouse), co-expressed with 5HT1a in HEK293; assay: calcium flux potentiators in TRPC4/5HT1a cells, confirmation, counter-screen for TRPC4 potentiator project, cell-based, second counter screen, HEK293 TRPC4/5HT1a, Fluo-4 (AID 434979;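 active = signal rise over 3 SD above mean of control wells given weak agonist, in both repeats and first screen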); settings: Fluo-4 calcium flux, at 10 µM; outcome: serotonin added at its EC20 dose unless noted; potentiation: active compounds read high, serotonin added at its EC20 dose unless noted
[15] = calcium flux activation in mu-opioid HEK293 cells, confirmation, counter-screen for TRPC4 activator project, cell-based, HEK293 mu-opioid receptor line (AID 449723;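 active = hit in primary screen, with calcium signal over 5 SD above buffer well mean in both duplicates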;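 also: counter screen cells carry the mu-opioid receptor alone and lack TRPC4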); settings: Fluo-4 calcium fluorescence, at 10 µM; active compounds read high
[16] = calcium flux enhancement in mu-opioid HEK293 cells, confirmation, counter-screen for TRPC4 allosteric potentiator project, cell-based, HEK293 mu-opioid receptor line (AID 449724;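 active = calcium signal rise more than 3 SD above the low-dose agonist control mean, in both duplicate plates and the primary screen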); settings: Fluo-4 calcium flux, at 10 µM; compound added before EC20 DAMGO stimulus unless noted
[17] = molecular target: Short transient receptor potential channel 4 (Mus musculus) (UniProt Q9QUQ5); assay: mouse TRPC4 channel inhibitors, dose response, cell-based, HEK293 TRPC4/mu-opioid, Fluo-4 calcium (AID 434942;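 active = primary screen inhibitor hit that blocks the TRPC4 channel at some tested dose, yielding a dose curve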)

Chain of Short transient receptor potential channel 6 (Mus musculus) (Q61143 whole entry, looked up): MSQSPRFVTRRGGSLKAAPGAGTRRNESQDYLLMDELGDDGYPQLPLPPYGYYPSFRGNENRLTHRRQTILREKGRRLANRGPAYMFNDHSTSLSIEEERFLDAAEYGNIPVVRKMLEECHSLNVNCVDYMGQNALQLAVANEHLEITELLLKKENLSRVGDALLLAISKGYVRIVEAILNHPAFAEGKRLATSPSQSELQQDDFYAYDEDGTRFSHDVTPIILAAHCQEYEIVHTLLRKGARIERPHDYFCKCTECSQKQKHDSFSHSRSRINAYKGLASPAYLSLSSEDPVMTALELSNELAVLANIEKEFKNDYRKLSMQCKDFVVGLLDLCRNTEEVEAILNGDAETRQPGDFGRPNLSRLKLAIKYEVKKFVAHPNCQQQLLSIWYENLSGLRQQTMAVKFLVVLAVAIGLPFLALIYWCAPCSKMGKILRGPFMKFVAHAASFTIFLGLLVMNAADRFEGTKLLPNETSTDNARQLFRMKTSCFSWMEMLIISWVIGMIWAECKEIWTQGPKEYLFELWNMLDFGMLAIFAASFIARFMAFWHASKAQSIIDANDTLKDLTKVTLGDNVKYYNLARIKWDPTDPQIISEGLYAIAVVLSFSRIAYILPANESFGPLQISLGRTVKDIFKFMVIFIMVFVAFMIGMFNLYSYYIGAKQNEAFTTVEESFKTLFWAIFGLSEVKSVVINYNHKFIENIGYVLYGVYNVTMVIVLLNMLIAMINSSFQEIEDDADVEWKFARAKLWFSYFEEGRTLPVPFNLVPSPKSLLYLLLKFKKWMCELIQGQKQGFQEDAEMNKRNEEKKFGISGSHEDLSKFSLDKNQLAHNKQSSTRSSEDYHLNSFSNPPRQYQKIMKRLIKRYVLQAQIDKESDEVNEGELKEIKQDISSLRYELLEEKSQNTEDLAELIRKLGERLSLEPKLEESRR
Chain of Short transient receptor potential channel 4 (Mus musculus) (Q9QUQ5 whole entry, looked up): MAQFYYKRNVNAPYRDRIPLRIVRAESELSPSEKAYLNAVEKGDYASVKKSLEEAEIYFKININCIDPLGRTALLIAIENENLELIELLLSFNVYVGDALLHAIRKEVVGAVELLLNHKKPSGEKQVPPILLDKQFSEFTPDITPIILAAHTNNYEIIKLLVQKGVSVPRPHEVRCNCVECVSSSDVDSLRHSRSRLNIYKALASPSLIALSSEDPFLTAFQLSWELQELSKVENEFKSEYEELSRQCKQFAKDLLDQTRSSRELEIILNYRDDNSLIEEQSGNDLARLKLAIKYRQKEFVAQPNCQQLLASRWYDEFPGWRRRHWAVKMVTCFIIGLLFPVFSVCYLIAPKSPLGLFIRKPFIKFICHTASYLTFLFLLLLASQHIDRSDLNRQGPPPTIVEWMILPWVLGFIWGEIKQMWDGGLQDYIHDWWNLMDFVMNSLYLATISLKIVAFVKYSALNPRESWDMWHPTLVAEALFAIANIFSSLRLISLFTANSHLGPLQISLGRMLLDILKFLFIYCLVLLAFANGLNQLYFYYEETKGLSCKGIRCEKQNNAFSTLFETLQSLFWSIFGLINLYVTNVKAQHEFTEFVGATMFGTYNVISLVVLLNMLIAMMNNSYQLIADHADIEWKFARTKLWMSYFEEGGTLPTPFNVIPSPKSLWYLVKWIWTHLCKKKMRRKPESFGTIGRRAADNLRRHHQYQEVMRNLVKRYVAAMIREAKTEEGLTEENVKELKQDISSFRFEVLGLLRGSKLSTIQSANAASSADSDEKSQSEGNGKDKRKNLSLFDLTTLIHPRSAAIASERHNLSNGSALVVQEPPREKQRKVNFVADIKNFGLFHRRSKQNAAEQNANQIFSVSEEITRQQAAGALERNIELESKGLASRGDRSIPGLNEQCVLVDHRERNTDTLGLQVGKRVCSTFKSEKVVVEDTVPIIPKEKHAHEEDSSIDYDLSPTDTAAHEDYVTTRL

COc1cccc(O)c1CN1CCCC(C(=O)c2sccc2C)C1 (stereo not given)
inactive: outcome [1] | outcome [2] | outcome [3] | outcome [4] | outcome [7] | outcome [8] | outcome [9] | outcome [10] | outcome [11] | outcome [12] | outcome [14] | outcome [15] | outcome [16]
active: inhibition [5] 94% | inhibition [6] 40% | inhibition [13] 29.8%

CC[C@@H](CO)NC(=O)[C@@H]1C=C2c3cccc4c3c(cn4C)C[C@H]2N(C)C1
inactive: outcome [3] | outcome [4] | outcome [5] | outcome [6] | outcome [8] | outcome [17] | outcome [9] inactive [setting not given] | outcome [10] | outcome [11] inactive [setting not given] | outcome [13] inactive [setting not given] | outcome [14] inactive [setting not given] | outcome [15] | outcome [16] inactive [setting not given]
active: activation [1] 107% | activation [2] 57% | activation [12] 147%

c1ccc2sc(C3CCCNC3)nc2c1 (stereo not given)
inactive: outcome [3] | outcome [4] | outcome [5] | outcome [6] | outcome [8] | outcome [17] | outcome [9] | outcome [11] | outcome [13] | outcome [14] | outcome [15] | outcome [16]
active: activation [1] 170% | activation [2] 115% | activation [10] 44% | activation [12] 95.3%

COc1ccc(CNCCc2c[nH]c3ccccc23)c(OC)c1C
active: activation [1] 151% | activation [10] 63.5% | activation [12] 13.6%
inactive: outcome [2] | outcome [3] | outcome [4] | outcome [5] | outcome [6] | outcome [8] | outcome [17] | outcome [9] | outcome [11] | outcome [13] | outcome [14] | outcome [15] | outcome [16]

Cc1ccccc1C(O)(Cc1ccccc1)C1CN2CCC1CC2 (stereo not given)
active: activation [1] 109% | activation [10] 51%
inactive: outcome [2] | outcome [3] | outcome [4] | outcome [5] | outcome [6] | outcome [8] | outcome [17] | outcome [9] | outcome [11] | outcome [12] | outcome [13] | outcome [14] | outcome [15] | outcome [16]

COc1ccc(C(=O)C2CCCN(C3CSCCSC3)C2)cc1OC (stereo not given)
active: activation [1] 166% | activation [2] 86% | activation [10] 33.5% | activation [12] 87.7%
inactive: outcome [3] | outcome [4] | outcome [5] | outcome [6] | outcome [8] | outcome [17] | outcome [9] | outcome [11] | outcome [13] | outcome [14] | outcome [15] | outcome [16]

Cc1cc(-c2ccccc2)cc(C)[n+]1Cc1ccccc1
active: activation [1] 142%
inactive: outcome [2] | outcome [3] | outcome [4] | outcome [5] | outcome [6] | outcome [8] | outcome [17] | outcome [9] | outcome [10] | outcome [11] | outcome [12] | outcome [13] | outcome [14] | outcome [15] | outcome [16]

COc1cc(C)c(CNCCc2c[nH]c3ccccc23)cc1C
active: activation [1] 165% | activation [10] 54.5% | activation [12] 74.2% | activation [15] 12.8%
inactive: outcome [2] | outcome [3] | outcome [4] | outcome [5] | outcome [6] | outcome [8] | outcome [17] | outcome [9] | outcome [11] | outcome [13] | outcome [14] | outcome [16]

Cc1ccc(NC(=S)NCCc2cnc[nH]2)cc1C
inactive: outcome [3] | outcome [4] | outcome [5] | outcome [6] | outcome [8] | outcome [17] | outcome [9] | outcome [10] | outcome [11] | outcome [13] | outcome [14] | outcome [15] | outcome [16]
active: activation [1] 199% | activation [2] 106% | activation [12] 85%

CN(C)C(CNC(=O)Cc1c(Cl)cccc1Cl)c1ccccc1 (stereo not given)
active: activation [1] 148% | activation [2] 86% | activation [10] 57.5%
inactive: outcome [3] | outcome [4] | outcome [5] | outcome [6] | outcome [8] | outcome [17] | outcome [9] | outcome [11] | outcome [12] | outcome [13] | outcome [14] | outcome [15] | outcome [16]

CCOC(=O)C1(CCc2ccccc2)CCN(Cc2ccc(NC(C)=O)cc2)CC1
active: activation [1] 83% | activation [2] 90% | activation [10] 41.5%
inactive: outcome [3] | outcome [4] | outcome [5] | outcome [6] | outcome [8] | outcome [17] | outcome [9] | outcome [11] | outcome [12] | outcome [13] | outcome [14] | outcome [15] | outcome [16]

CN(C)C=C1C(=O)N(C2CCCCC2)C(=O)N(C2CCCCC2)C1=O
inactive: outcome [2] | outcome [3] | outcome [4] | outcome [5] | outcome [6] | outcome [8] | outcome [17] | outcome [9] inactive [setting not given] | outcome [10] | outcome [11] inactive [setting not given] | outcome [13] inactive [setting not given] | outcome [14] inactive [setting not given] | outcome [16] inactive [setting not given]
active: activation [1] 83% | activation [12] 124% | activation [15] 39.4%

Cc1nc2ccccn2c1P(=S)(N1CCCCC1)N1CCCCC1
active: activation [1] 88% | activation [10] 88% | activation [12] 87.7% | activation [15] 74.7%
inactive: outcome [2] | outcome [3] | outcome [4] | outcome [5] | outcome [6] | outcome [8] | outcome [17] | outcome [9] | outcome [11] | outcome [13] | outcome [14] | outcome [16]

Clc1ccc2sc(C3CCNCC3)nc2c1
active: activation [1] 210% | activation [2] 166% | activation [12] 82.6%
inactive: outcome [3] | outcome [4] | outcome [5] | outcome [6] | outcome [8] | outcome [17] | outcome [9] | outcome [10] | outcome [11] | outcome [13] | outcome [14] | outcome [15] | outcome [16]

COc1ccccc1CC(=O)N1CCN(CCc2ccccc2)CC1
inactive: outcome [2] | outcome [3] | outcome [4] | outcome [5] | outcome [6] | outcome [8] | outcome [17] | outcome [9] | outcome [11] | outcome [13] | outcome [14] | outcome [15] | outcome [16]
active: activation [1] 79% | activation [10] 48.5% | activation [12] 13.4%
